About 2,000 (36%) of roughly 5,500 compounds were called active. About 18% were inconclusive and are not listed. Cut-off read from the data, not from the text of the source: active = normalized growth mostly below about 0.91 (no sharp cut-off); inconclusive = no clear call, values can overlap the other calls; inactive = mostly above about 0.92. Some of the results follow.
Experiment: chemical genetic growth profiling, strain panel (AID 1159580);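 note: tested at 20 µM; growth read once vehicle control cultures reached saturation at 30 °C; 1 = growth at the plate median or of vehicle wells; lower values mean less growth of the strain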
Settings: S. cerevisiae deletion strains, growth OD

Measured: normalized growth

CCc1cc2c(cc1-c1csc(C/C(N)=N\O)n1)C(C)(C)CCC2(C)C
active: locus YER123W, strain YCK3, stronger effect = lower value 0.568 | locus YER133W, strain GLC7, stronger effect = lower value 0.712 | locus YGR052W, strain FMP48, stronger effect = lower value 0.567 | locus YHR030C, strain SLT2, stronger effect = lower value 0.499 | locus YJR066W, strain TOR1 (second series), stronger effect = lower value 0.601 | locus YKL048C, strain ELM1, stronger effect = lower value 0.721 | locus YKL101W, strain HSL1, stronger effect = lower value 0.701 | locus YLR113W, strain HOG1, stronger effect = lower value 0.369 | locus YML070W, strain DAK1, stronger effect = lower value 0.618 | locus YNL183C, strain NPR1, stronger effect = lower value 0.553 | locus YOR231W, strain MKK1, stronger effect = lower value 0.525 | locus YPL031C, strain PHO85, stronger effect = lower value 0.639 | locus YPL153C, strain RAD53, stronger effect = lower value 0.552 | locus YPL256C, strain CLN2, stronger effect = lower value 0.546
inactive: locus YAR019C, strain CDC15, stronger effect = lower value 0.985 | locus YBL105C, strain PKC1, stronger effect = lower value 0.974 | locus YBR135W, strain CKS1, stronger effect = lower value 0.969 | locus YBR136W, strain MEC1, stronger effect = lower value 0.981 | locus YBR160W, strain CDC28, stronger effect = lower value 0.986 | locus YDL017W, strain CDC7, stronger effect = lower value 0.978 | locus YDL028C, strain MPS1, stronger effect = lower value 0.985 | locus YDL101C, strain DUN1, stronger effect = lower value 0.979 | locus YDL108W, strain KIN28, stronger effect = lower value 0.968 | locus YDL132W, strain cdc53, stronger effect = lower value 0.965 | locus YDL214C, strain PRR2, stronger effect = lower value 0.757 | locus YDR052C, strain DBF4, stronger effect = lower value 0.974 | locus YDR054C, strain cdc34, stronger effect = lower value 0.97 | locus YDR226W, strain ADK1, stronger effect = lower value 0.976 | locus YDR477W, strain SNF1, stronger effect = lower value 0.75 | locus YFL009W, strain cdc4, stronger effect = lower value 0.967 | locus YFL029C, strain CAK1, stronger effect = lower value 0.974 | locus YFR003C, strain YPI1, stronger effect = lower value 0.974 | locus YFR019W, strain FAB1, stronger effect = lower value 0.819 | locus YFR028C, strain CDC14, stronger effect = lower value 0.973 | locus YGR040W, strain KSS1, stronger effect = lower value 0.749 | locus YGR092W, strain DBF2, stronger effect = lower value 0.722 | locus YHR079C, strain IRE1, stronger effect = lower value 0.525 | locus YHR082C, strain KSP1, stronger effect = lower value 0.647 | locus YHR205W, strain SCH9, stronger effect = lower value 0.77 | locus YIL147C, strain SLN1, stronger effect = lower value 0.981 | locus YJL095W, strain BCK1, stronger effect = lower value 0.532 | locus YJL128C, strain PBS2, stronger effect = lower value 0.962 | locus YJL157C, strain FAR1, stronger effect = lower value 0.779 | locus YJR016C, strain ILV3, stronger effect = lower value 0.965 | locus YJR066W, strain TOR1, stronger effect = lower value 0.666 | locus YKL067W, strain YNK1, stronger effect = lower value 0.755 | locus YKL193C, strain SDS22, stronger effect = lower value 0.973 | locus YKL203C, strain TOR2, stronger effect = lower value 0.764 | locus YLR133W, strain CKI1, stronger effect = lower value 0.813 | locus YLR403W, strain SFP1, stronger effect = lower value 0.784 | locus YMR001C, strain CDC5, stronger effect = lower value 0.969 | locus YMR205C, strain PFK2 (second series), stronger effect = lower value 0.78 | locus YMR277W, strain FCP1, stronger effect = lower value 0.963 | locus YNL006W, strain LST8, stronger effect = lower value 0.977 | locus YNL020C, strain ARK1, stronger effect = lower value 0.788 | locus YNL161W, strain CBK1, stronger effect = lower value 0.977 | locus YNL207W, strain RIO2, stronger effect = lower value 0.964 | locus YNL222W, strain SSU72, stronger effect = lower value 0.972 | locus YNL307C, strain MCK1 (second series), stronger effect = lower value 0.797 | locus YOL078W, strain AVO1, stronger effect = lower value 0.969 | locus YOL136C, strain PFK27, stronger effect = lower value 0.738 | locus YOR061W, strain CKA2, stronger effect = lower value 0.788 | locus YOR119C, strain RIO1, stronger effect = lower value 0.78 | locus YOR329C, strain SCD5, stronger effect = lower value 0.981 | locus YPL204W, strain HRR25, stronger effect = lower value 0.759 | locus YPL209C, strain IPL1, stronger effect = lower value 0.976 | locus YPR025C, strain CCL1, stronger effect = lower value 0.978 | locus YPR106W, strain ISR1, stronger effect = lower value 0.976 | locus YPR111W, strain DBF20, stronger effect = lower value 0.966 | strain NNK1, stronger effect = lower value 0.947 | strain TSCII, stronger effect = lower value 0.975
